Laboratory results: PubChem BioAssay AID1159580 (chemical genetic matrix, 2015)
Among all 5,500 compounds or so, about 2,000 (36%) were called active. Not shown: some 18% with an inconclusive outcome. Rule as the data show it: active = normalized growth mostly below about 0.91 (no sharp cut-off); inconclusive = no clear call, values can overlap the other calls; inactive = mostly above about 0.92. Some of the results follow.

Assay: chemical genetic growth profiling, strain panel (AID 1159580);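 also: tested at 20 µM; growth read once vehicle control cultures reached saturation at 30 °C; 1 = growth at the plate median or of vehicle wells; lower values mean less growth of the strain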
Details: S. cerevisiae deletion strains, growth OD

Measured: normalized growth

Oc1ccc2c(c1)OCC1c3cc4c(cc3OC21)OCO4 (stereo not drawn)
inactive: locus YBR021W, strain FUR4, active compounds read low 0.862 | locus YBR229C, strain ROT2, active compounds read low 0.957 | locus YCL029C, strain bik1, active compounds read low 0.946 | locus YDL035C, strain GPR1, active compounds read low 0.981 | locus YDL074C, strain BRE1, active compounds read low 1.03 | locus YDL101C, strain DUN1, active compounds read low 0.987 | locus YDL134C, strain PPH21, active compounds read low 1.02 | locus YDL185W, strain tfp1, active compounds read low 0.964 | locus YDL192W, strain arf1, active compounds read low 0.944 | locus YDR101C, strain arx1, active compounds read low 0.942 | locus YDR150W, strain NUM1, active compounds read low 1 | locus YDR162C, strain NBP2, active compounds read low 0.993 | locus YDR318W, strain mcm21, active compounds read low 0.962 | locus YDR388W, active compounds read low 0.966 | locus YDR502C, strain sam2, active compounds read low 0.961 | locus YEL061C, strain CIN8, active compounds read low 0.99 | locus YER110C, active compounds read low 0.954 | locus YER155C, strain BEM2, active compounds read low 1 | locus YER167W, strain BCK2, active compounds read low 1 | locus YGL078C, strain dbp3, active compounds read low 0.992 | locus YGL086W, strain mad1, active compounds read low 0.957 | locus YGL248W, strain PDE1, active compounds read low 1 | locus YGR135W, strain pre9, active compounds read low 0.993 | locus YGR252W, strain gcn5, active compounds read low 0.902 | locus YHR079C, strain IRE1 (second series), active compounds read low 0.995 | locus YHR094C, strain hxt1, active compounds read low 0.982 | locus YHR129C, strain ARP1, active compounds read low 1.02 | locus YHR200W, strain rpn10, active compounds read low 0.972 | locus YIL066C, strain RNR3, active compounds read low 0.999 | locus YIL073C, strain SPO22, active compounds read low 1.03 | locus YIL125W, strain kgd1, active compounds read low 0.968 | locus YIR030C, strain dcg1, active compounds read low 0.971 | locus YJL095W, strain BCK1, active compounds read low 0.929 | locus YJL134W, strain LCB3, active compounds read low 0.992 | locus YJL168C, strain set2, active compounds read low 0.996 | locus YJL187C, strain SWE1 (second series), active compounds read low 0.966 | locus YJR075W, strain HOC1, active compounds read low 0.999 | locus YKL009W, strain mrt4, active compounds read low 0.987 | locus YKL068W, active compounds read low 1 | locus YKL085W, strain MDH1 (second series), active compounds read low 1.02 | locus YKL085W, strain MDH1, active compounds read low 1.02 | locus YKL190W, strain CNB1, active compounds read low 1.01 | locus YLR039C, strain RIC1, active compounds read low 0.982 | locus YLR058C, strain SHM2, active compounds read low 0.962 | locus YLR102C, strain apc9, active compounds read low 0.984 | locus YLR268W, strain sec22, active compounds read low 0.906 | locus YLR371W, strain rom2, active compounds read low 0.973 | locus YML016C, strain PPZ1, active compounds read low 0.983 | locus YML032C, strain rad52, active compounds read low 0.956 | locus YML124C, strain tub3, active compounds read low 0.995 | locus YMR078C, strain ctf18, active compounds read low 1 | locus YMR223W, strain ubp8, active compounds read low 0.983 | locus YMR307W, strain GAS1, active compounds read low 1.04 | locus YNL067W, strain RPL9B, active compounds read low 1.01 | locus YNL128W, strain TEP1, active compounds read low 1.01 | locus YNL233W, strain BNI4, active compounds read low 1.05 | locus YNL250W, strain rad50, active compounds read low 1 | locus YNL271C, strain bni1, active compounds read low 0.974 | locus YNL298W, strain CLA4, active compounds read low 0.939 | locus YNL307C, strain MCK1, active compounds read low 0.95 | locus YNR052C, strain pop2, active compounds read low 0.994 | locus YOL012C, strain htz1 1.23 | locus YOL147C, strain pex11, active compounds read low 0.967 | locus YOR061W, strain CKA2, active compounds read low 0.988 | locus YOR069W, strain VPS5, active compounds read low 1.01 | locus YOR136W, strain idh2, active compounds read low 0.982 | locus YOR144C, strain elg1, active compounds read low 0.986 | locus YOR316C, strain cot1, active compounds read low 0.985 | locus YPL055C, strain LGE1, active compounds read low 0.963 | locus YPL241C, strain CIN2, active compounds read low 1.01 | locus YPR119W, strain clb2, active compounds read low 1.02 | locus YPR141C, strain kar3, active compounds read low 1.01 | locus YPR167C, strain met16, active compounds read low 1.01 | strain wtn01, active compounds read low 0.943
active: locus YKR001C, strain vps1, active compounds read low 0.863 | locus YLR418C, strain cdc73, active compounds read low 0.781 | locus YOR184W, strain ser1, active compounds read low 0.826 | locus YPR163C, strain tif3, active compounds read low 0.906
